Bioassay records: PubChem, National Center for Advancing Translational Sciences (NCATS)
Only a selection was taken, and hits are over-represented in it overall.
TbPYK inhibitor = T. brucei pyruvate kinase inhibition | Q57TT1 | TbPYK enzyme, Kinase-Glo Plus ATP luminescence, 45 min | Potency, µM (doses to about 76.8 µM), actives largely listed as inhibitors | 0.12% of 410,000 active; further: nearly all actives have a fitted effect of over 50% in size
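Readout: single end-point luminescence (Kinase-Glo Plus, 10 min). Reaction conditions were TbPYK/substrate plus 130 uM ADP, 45 min at RT, pH 7.2 TEA buffer. No-enzyme wells served as controls, and data were normalized before concentration-response fitting.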
Shiga toxin inh = Shiga toxin inhibition | Vero cells, Shiga toxin protein synthesis inhibition reporter | inhibition, % at 38.7 µM | 9.2% of 290,000 active | AID 2315; in the data active means inhibition mostly above about 28%, no sharp cut-off; inactive means mostly below about 43%
Giardia FBPA inh = inhibitors of Giardia lamblia fructose-1,6-bisphosphate aldolase; Potency, µM (highest dose often 59.6 µM), usual class: inhibitors; purified Giardia FBPA; 0.71% of 290,000 active; further: nearly all actives have a fitted effect of over 55% in size
Target sequence (A8B2U2 whole entry, looked up): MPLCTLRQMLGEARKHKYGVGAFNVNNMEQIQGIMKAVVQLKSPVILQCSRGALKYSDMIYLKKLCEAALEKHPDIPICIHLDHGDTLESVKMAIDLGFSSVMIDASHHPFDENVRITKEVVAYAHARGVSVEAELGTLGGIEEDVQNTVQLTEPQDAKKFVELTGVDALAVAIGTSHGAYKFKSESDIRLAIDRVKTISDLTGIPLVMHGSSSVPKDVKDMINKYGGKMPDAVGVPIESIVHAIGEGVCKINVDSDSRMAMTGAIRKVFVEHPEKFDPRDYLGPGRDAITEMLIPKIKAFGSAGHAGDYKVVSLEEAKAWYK
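40 nM FBPA preincubated 10 min at RT with compound (up to 57.5 uM final), then substrate plus GAPDH/TPI/NAD/arsenate coupling and diaphorase/resazurin added. Fluorescence read after 20 min at RT, 525/598 nm.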
CHX counter = counter-screen hit for Shiga toxin inhibitors, cycloheximide; cell reporter, cycloheximide protein synthesis inhibition counterscreen; 12% of 300,000 active; max response, %; in the data active means max response mostly above about 13%, no sharp cut-off; inactive means mostly below about 14%; further: read at 38.3 µM for the half of the compounds with a filed dose
LmPK inh = LmPK (Leishmania mexicana) enzyme inhibition. Potency, µM (highest dose often 57.5 µM), most hits filed as inhibitors. purified LmPK, Kinase-Glo ATP luminescence, 1 h. Q27686. 0.37% of 290,000 active. AID 1721
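Pyruvate kinase activity monitored as ATP production (luciferase luminescence). Conditions: 0.1 nM enzyme, 0.5 mM PEP, 0.1 mM ADP, 1 h, RT; normalized against uninhibited and no-enzyme wells.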
RE007 growth inh = less growth of the S. pombe RE007 Vpr strain | S. pombe RE007 Vpr strain, BacTiter-Glo ATP luminescence, 24 h | Potency, µM (titrated, usually from 92.2 µM), hits mostly inhibitors | 0.21% of 360,000 active | AID 651644; active means well fitted falling curve with a large enough effect; inconclusive means small, poorly fitted or top-dose-only effect; inactive means no such curve, though single readings can be large or run the other way; further: nearly all actives have a fitted effect of over 50% in size
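Fission yeast RE007 carrying one integrated HIV-1 vpr copy, seeded at OD 0.01 in PMG+AL medium with 23 nL pinned compound. Grown 24 h at 30 degrees; viability read by BacTiter-Glo luminescence after 5 min.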
Of the large screens only hits and unclear results are named; the others gave an inactive call. Unless noted, the call rests on the fitted dose curve; in most records, active means well fitted curve in the direction sought with a large enough effect; inconclusive means small, poorly fitted or top-dose-only effect, or another doubt; inactive means no such curve, though single readings can be large; an effect the other way counts as inactive or inconclusive.

COCCN(C(=O)CCC(=O)Nc1cc(C)on1)C(C(=O)NC1CCCC1)c1ccc(C(C)C)cc1 (configuration not stated)	none
CC1CCCC(C)N1C(=O)c1cc(-c2cccs2)on1 (configuration not stated)	Shiga toxin inh 70, CHX counter 26
Cc1ccc(C)c(OCC(=O)N2CCCN(C)CC2)c1	none
Cc1ccc(S(=O)(=O)c2cn(Cc3ccccc3Cl)c3ccc(F)cc3c2=O)cc1	none (no result: Shiga toxin inh, Giardia FBPA inh, CHX counter, LmPK inh, RE007 growth inh)
COc1ccc(/C(N)=N/OC(=O)Cc2cccs2)cc1	Shiga toxin inh 113, CHX counter 44
O=C(/C=C/c1ccco1)Nc1ccccn1	Shiga toxin inh 43.1, CHX counter 36.2, LmPK inh 14.1µM
CN1CCc2c(sc3nc(NN)n(-c4ccc(Cl)cc4)c(=O)c23)C1	Shiga toxin inh 29 (no result: RE007 growth inh)
Oc1ccc(Cl)cc1N=Nc1ccccc1	CHX counter 27
c1ccc2c(-c3nc4ncccc4o3)cccc2c1	CHX counter 20, RE007 growth inh inconclusive
CCOc1ccc(NC(=O)Nc2cc3c(cc2N2CCCCC2)n(C)c(=O)n3C)cc1	none (no result: Shiga toxin inh, Giardia FBPA inh, CHX counter, LmPK inh, RE007 growth inh)
COc1cccc(CNC(=O)c2cc3n(n2)CCCN(Cc2ccc(C)cc2)C3=O)c1OC	none (no result: Shiga toxin inh, Giardia FBPA inh, CHX counter, LmPK inh, RE007 growth inh)
Cc1ccc(OCCNC(=O)c2ccccc2F)cc1	Shiga toxin inh 40, CHX counter 21
COc1cccc(OC)c1C(=O)Nc1cc(C)on1	none (no result: Giardia FBPA inh)
Cc1ccc(S(=O)(=O)N2Cc3ccccc3CC2C(=O)Nc2ccc3c(c2)OCO3)cc1 (configuration not stated)	Shiga toxin inh 60, CHX counter 30
COc1cccc(NC(=O)NC2CCCc3ccccc32)c1 (configuration not stated)	none
O=S(=O)(CCc1ccccc1)c1nnnn1C1CCCCC1	none (no result: TbPYK inhibitor, Shiga toxin inh, CHX counter, LmPK inh, RE007 growth inh)
CCN(CC)C(=O)CCc1nnc(Cc2cccc(C(F)(F)F)c2)o1	none
Cc1cc(NC(=O)CN2C(=O)/C(=C/c3ccc(C(C)C)cc3)SC2=S)no1	none (no result: Shiga toxin inh, Giardia FBPA inh, CHX counter, LmPK inh)
CN1CCc2c(sc3nc(NN)n(Cc4ccccc4)c(=O)c23)C1	none
Cc1sc2nc(-c3cccs3)oc(=O)c2c1C	Shiga toxin inh 136.5, CHX counter 42.9
CCOc1ccc2nc(N3CCC(C(=O)Nc4ccc(Br)cc4F)CC3)sc2c1	Shiga toxin inh 172.7, CHX counter 35.3 (no result: Giardia FBPA inh, LmPK inh, RE007 growth inh)
COc1ccc(CCNC(=O)c2nn(C)cc2Cl)cc1	Shiga toxin inh 76, CHX counter 27
Oc1ccccc1/C=N/N1CCN(c2ccccn2)CC1	Shiga toxin inh 90, CHX counter 37
O=[N+]([O-])c1ccc(-c2cn(-c3ccc(Cl)cc3)cn2)cc1	none (no result: Shiga toxin inh, Giardia FBPA inh, CHX counter, LmPK inh)
Cc1c(Cl)cccc1NC(=O)c1cc(-c2ccc3c(c2)OCO3)on1	none (no result: Shiga toxin inh, Giardia FBPA inh, CHX counter, LmPK inh, RE007 growth inh)
COc1ccc(NC(=O)C(C)Sc2cc(-c3ccccc3)nc(C)n2)cc1Cl (configuration not stated)	none (no result: Shiga toxin inh, Giardia FBPA inh, CHX counter, LmPK inh, RE007 growth inh)
COc1cccc(NC(=O)c2cnc(NS(=O)(=O)c3ccccc3)nc2)c1	none (no result: Shiga toxin inh, Giardia FBPA inh, CHX counter, LmPK inh)
O=[N+]([O-])c1cc(/C=N/O)ccc1Oc1cccc(Cl)c1	none
Cc1cc(C(=O)N/N=C/c2ccc(N(C)C)o2)cs1	TbPYK inhibitor inconclusive (no result: Giardia FBPA inh)
CC(C)c1ccc(OC(=O)NCCO)cc1	Shiga toxin inh 44, CHX counter 15
Cc1ccc(-c2cc(C(=O)N3CCOCC3)c3cc(C)ccc3n2)cc1	CHX counter 21
Cc1nc(-c2ccccc2)c(-c2ccncc2)o1	none (no result: TbPYK inhibitor, LmPK inh, RE007 growth inh)
COc1ccc(CCCc2n[nH]c(=S)o2)cc1	TbPYK inhibitor inconclusive
c1cncc(-c2nc(-c3ccco3)cs2)c1	TbPYK inhibitor inconclusive, Shiga toxin inh 79.4, CHX counter 27.2
CCc1nc2ccc(C(=O)Nc3cc(-c4ccccc4)ccc3OC)cn2c1N(C=O)CCC(C)C	none (no result: Shiga toxin inh, Giardia FBPA inh, CHX counter, LmPK inh)
C/C=C/c1ccc(OCCOc2cccc3cccnc23)c(OC)c1	CHX counter 22
CC1CCc2c(C(=O)NCC3CCCO3)csc2C1 (configuration not stated)	Shiga toxin inh 98.0, CHX counter 85.8
CCc1ccc(C(=O)Nc2nnn(CC)n2)cc1	CHX counter 11
COc1ccc(C2C(C(=O)c3cccs3)=C(O)C(=O)N2c2cccc(C)n2)cc1OC (configuration not stated)	Shiga toxin inh 32, CHX counter 19
COc1ccccc1C(=O)C1CCCN(C(=O)CN2CCCCC2=O)C1 (configuration not stated)	CHX counter 19
CC(=O)N1CCc2cc(CNC(=O)Nc3cc(Cl)ccc3C)ccc21	none (no result: Shiga toxin inh, Giardia FBPA inh, CHX counter, LmPK inh, RE007 growth inh)
O=C(NCc1cc([N+](=O)[O-])ccc1O)c1cccnc1Sc1ccc(Cl)cc1	Shiga toxin inh 43, CHX counter 40 (no result: Giardia FBPA inh)
CCOC(=O)CNC1CC(=O)N(c2ccc(Br)cc2)C1=O (configuration not stated)	RE007 growth inh 13µM
CCCc1ccc(-c2cc(NC(=O)CSc3nnc(N)s3)n(-c3ccccc3)n2)cc1	Shiga toxin inh 99, CHX counter 43
Cn1c(-c2ccc3c(c2)OCO3)cnc1N	CHX counter 13
CC(=O)N1CCC(C(=O)Nc2cc(S(=O)(=O)N3CCCCC3)ccc2C)CC1	none (no result: Shiga toxin inh, Giardia FBPA inh, CHX counter, LmPK inh)
COc1ccc2[nH]cc(CCNC(=O)c3cnn(-c4ccccc4Cl)c3C3CCN(C(=O)OC(C)(C)C)CC3)c2c1	none (no result: Shiga toxin inh, Giardia FBPA inh, CHX counter, LmPK inh, RE007 growth inh)
COCCNC(=O)C1(C)CCCN(C(=O)COc2ccccc2)C1 (configuration not stated)	none (no result: Shiga toxin inh, Giardia FBPA inh, CHX counter, LmPK inh)
